Laboratory results reported in PubChem BioAssay.
Several values for one entry are separate records, joined by “and”; a condition that tells them apart may be missing. Identical values can stand only once. Some compounds were tested as several samples or in several runs, with calls that do not always agree. Activity calls are given as the source filed them.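 The calls were made as follows, unless noted: active = thallium flux through the channel raised or lowered by more than 3 SD from vehicle-only wells, actives on both sides; inactive = the rest.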

Legend:
[1] = blockers of polyQ-driven CASP3 activation – cell-based (AID 1583); settings: polyglutamine-induced caspase-3 activation, cell assay; stronger effect = higher value;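 tested at 10 µM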
[2] = yeast 75Q aggregation reduction – 75Q-TubU reporter (AID 1593); settings: Yeast 75Q polyglutamine aggregation reporter
[3] = blockers of cytochrome c efflux from mitochondria – biochemical, purified mitochondria (AID 1603); settings: stronger effect = lower value;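 also: mouse liver mitochondria challenged with calcium chloride; signal normalized to the plate average as 100%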
[4] = polyglutamine aggregate formation blockers (AID 1604); settings: polyglutamine-induced protein aggregation inhibition assay; stronger effect = higher value; tested at 2.5 µM
[5] = glutamate transport activators, MN-1 cells, MN-1 cell line (AID 1612); settings: MN-1 motor neuron cells, stronger effect = higher value;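 also: tested at 1 µM final; 0% = mean of DMSO vehicle wells on each plate; positive means more glutamate uptake than control and negative means less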
[6] = signal quenchers or enhancers, Cy5 substrate/SSB – biochemical, NIH Clinical Collection, E. coli SSB, artefact control for HCV NS3 helicase inhibitor project (AID 743268; call rule not given here); settings: Cy5-oligo bound E. coli SSB, fluorescence interference
[7] = tested on: Hepatitis C virus NS3 helicase; test: blockers of NS3h binding to DNA – biochemical, fluorescence polarization, NIH Clinical Collection, primary screen (AID 743270; call rule not given here); settings: NS3 helicase binding to Cy5-dT15 DNA, stronger effect = higher value, concentration not given here
[8] = target: Single-stranded DNA-binding protein (Escherichia coli (strain K12)) (UniProt P0AGE0); test: SSB-ssDNA binding inhibitors – biochemical, fluorescence polarization, NIH Clinical Collection, counter-screen for HCV NS3 helicase inhibitor project (AID 743271; in the data active = inhibition above about 28%); settings: E. coli SSB-DNA binding, stronger effect = higher value, concentration not given here
[9] = compounds distorting NS3 helicase fluorescence signal – biochemical, NIH Clinical Collection, artefact control for HCV NS3 helicase inhibitor project (AID 743272; call rule not given here;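 also: HCV NS3 helicase with a Cy5 labelled single stranded DNA probe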); settings: fluorescence interference counterscreen, HCV NS3 helicase assay; stronger effect = lower value
F380Y/beta4 = test: BK channel mutant inhibitors and activators – cell-based, U2OS BacMam, thallium flux, beta subunits, selectivity assay, profiling panel (AID 1259406); settings: U2OS BacMam BK variants, at 30 µM;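 also: initial slope of Thallos dye fluorescence rise after thallium is added; log ratio against the mean of 0.3% DMSO vehicle wells on the same plate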
[10] = target: Calcium-activated potassium channel subunit alpha-1 (Homo sapiens) + Leucine-rich repeat-containing protein 26 (Homo sapiens) (UniProt Q12791+Q2I0M4); test: as above; settings: U2OS BacMam BK variants, F380Y/Slo1WT/gamma1, at 30 µM
R275C = test: as above; settings: U2OS BacMam BK variants, at 30 µM
R275C/beta1 = test: as above; settings: U2OS BacMam BK variants, at 30 µM
R275C/beta2Delta = test: as above; settings: U2OS BacMam BK variants, at 30 µM
R275C/beta4 = test: as above; settings: U2OS BacMam BK variants, at 30 µM
R275C/Slo1WT/beta2 = test: as above; settings: U2OS BacMam BK variants, at 30 µM
[11] = galactose survival enhancers in mitochondrial complex I cybrids – cell-based, galactose medium, ATP luminescence, primary screen (AID 1645843;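 active = z-score of at least 1.8 in each of two replicates, scored against plate mean and spread of sample wells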;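 also: positive z means more ATP and so rescue of galactose-driven cybrid death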); settings: complex I mutant cybrid cells, 72 h, stronger effect = higher value

Calcium-activated potassium channel subunit alpha-1 (Homo sapiens) + Leucine-rich repeat-containing protein 26 (Homo sapiens), sequence (Q2I0M4 whole entry, looked up, one chain of several): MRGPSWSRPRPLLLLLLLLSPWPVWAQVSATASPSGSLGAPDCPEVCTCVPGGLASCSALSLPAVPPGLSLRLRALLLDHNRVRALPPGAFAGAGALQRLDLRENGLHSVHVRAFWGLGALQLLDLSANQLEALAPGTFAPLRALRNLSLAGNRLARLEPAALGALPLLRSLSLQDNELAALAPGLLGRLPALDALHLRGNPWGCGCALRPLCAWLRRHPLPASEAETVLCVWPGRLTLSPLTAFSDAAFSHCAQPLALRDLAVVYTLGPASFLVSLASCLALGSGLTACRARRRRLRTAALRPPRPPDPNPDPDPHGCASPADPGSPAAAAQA

Structure (SMILES) | inhibition [1] [%] | score [2] | cytochrome c release ratio [3] | inhibition of aggregation [4] [%] | glutamate uptake change [5] [%] | fluorescence ratio [6] | inhibition [7] | inhibition [8] | fluorescence ratio [9] | log fold change Tl+ flux (F380Y/beta4) | log fold change Tl+ flux [10] | log fold change Tl+ flux (R275C) | log fold change Tl+ flux (R275C/beta1) | log fold change Tl+ flux (R275C/beta2Delta) | log fold change Tl+ flux (R275C/beta4) | log fold change Tl+ flux (R275C/Slo1WT/beta2) | z-score [11]
CCN(CCO)CCCC(C)Nc1ccnc2cc(Cl)ccc12 (stereo not given) | -6.7 | 1.54 | 0.8 | 27.4 | 0 | – | – | – | – | – | – | – | – | – | – | – | –
CC(C)NCC(O)c1ccc(O)c(O)c1 (stereo not given) | 19.5 | 1.1 | 0.68 | 84.7 | -0.29 | 1.01 (inactive) | -5% (inactive) | -0.48% (inactive) | 0.95 (inactive) | 0.0647 (inactive) | -0.00786 (inactive) | 0.0272 (inactive) | -0.0419 (inactive) | 0.00121 (inactive) | 0.0195 (inactive) | -0.00526 (inactive) | –
Clc1cccc(Cl)c1NC1=NCCN1 | 5.5 | 1.4 | 1.31 | 86.9 | 13.8 | 1.05 (inactive) | -2.77% (inactive) | -2.41% (inactive) | 1.02 (inactive) | -0.00138 (inactive) | 0.0127 (inactive) | -0.0635 (inactive) | 0.000941 (inactive) | -0.00732 (inactive) | 0.0373 (inactive) | 0.0101 (inactive) | –
CCC(C)(C)C(=O)O[C@H]1C[C@@H](C)C=C2C=C[C@H](C)[C@H](CC[C@@H]3C[C@@H](O)CC(=O)O3)[C@H]21 | – | – | – | – | – | 1.04 (inactive) | -1.36% (inactive) | 6.39% (inactive) | 0.92 (inactive) | -0.0747 (inactive) | 0.0806 (active) | 0.0702 (inactive) | 0.116 (active) | 0.0611 (inactive) | 0.067 (inactive) | -0.0513 (inactive) | -1.4 (inactive) and -0.73 (inactive) and -0.85 (inactive)
NC12CC3CC(CC(C3)C1)C2 | -8.1 | 1.77 | 0.94 | 63.2 | -5.28 | 0.99 (inactive) | -0.45% (inactive) | -1.24% (inactive) | 0.97 (inactive) | 0.0492 (inactive) | 0.0152 (inactive) | -0.00425 (inactive) | 0.0102 (inactive) | 0.045 (inactive) | -0.0136 (inactive) | 0.0148 (inactive) | 0.28 (inactive) and 0.225 (inactive) and 0.335 (inactive)
N=C(N)c1ccc(OCCCCCOc2ccc(C(=N)N)cc2)cc1 | -13.3 | 0.69 | 2.1 | 62.8 | 6.93 | – | – | – | – | – | – | – | – | – | – | – | -0.685 (inactive)
c1ccc([C@H]2CN3CCSC3=N2)cc1 | 60.8 | 1.41 | 0.88 | 72.2 | 4.54 | – | – | – | – | – | – | – | – | – | – | – | 0.83 (inactive) and -0.1 (inactive)
CCCCCN=C(N)N/N=C/c1c[nH]c2ccc(OC)cc12 | – | – | – | – | – | 0.7 (active) | 8.32% (inactive) | 7.6% (inactive) | 0.88 (inactive) | – | – | – | – | – | – | – | –
c1ccc(CC2=NCCN2)cc1 | 7.62 | 1.26 | 1.14 | 87 | 1.58 | 1.05 (inactive) | -2.27% (inactive) | -0.48% (inactive) | 1.01 (inactive) | -0.03 (inactive) | -0.0313 (inactive) | -0.0482 (inactive) | 0.0322 (inactive) | -0.00877 (inactive) | 0.0215 (inactive) | 0.0521 (inactive) | 0.495 (inactive)
CN1C(C(=O)Nc2ccccn2)=C(O)c2ccccc2S1(=O)=O | -2.37 | 0.27 | 1.16 | 83.1 | -13.7 | 1.01 (inactive) | 1.98% (inactive) | 1.44% (inactive) | 0.98 (inactive) | -0.0159 (inactive) | 0.00877 (inactive) | 0.0414 (inactive) | 0.0251 (inactive) | -0.00889 (inactive) | 0.00622 (inactive) | -0.000416 (inactive) | –
CC[C@H](C)C(=O)O[C@H]1C[C@@H](C)C=C2C=C[C@H](C)[C@H](CC[C@@H]3C[C@@H](O)CC(=O)O3)[C@H]21 | -14.6 | -1.08 | 0.75 | 26.5 | -19 | 1.1 (inactive) | 3.18% (inactive) | 3.34% (inactive) | 0.96 (inactive) | -0.0805 (inactive) | 0.025 (inactive) | -0.0727 (inactive) | 0.0657 (inactive) | 0.0172 (inactive) | 0.0477 (inactive) | -0.0508 (inactive) | -0.3 (inactive) and -0.62 (inactive) and -0.095 (inactive)
Oc1ccc(/C=C/c2cc(O)cc(O)c2)cc1 | – | – | – | – | – | 0.95 (inactive) | -2.84% (inactive) | -2.76% (inactive) | 0.93 (inactive) | 0.154 (active) | 0.0893 (inactive) | 0.00518 (inactive) | 0.139 (active) | 0.139 (active) | 0.092 (active) | 0.0308 (inactive) | 2.52 (active) and 1.26 (inactive)
O=C1CCC(N2C(=O)c3ccccc3C2=O)C(=O)N1 (stereo not given) | 8.81 | 1.27 | 1.09 | 81 | -12.1 | 1.04 (inactive) | -1.36% (inactive) | -1.24% (inactive) | 0.99 (inactive) | 0.0329 (inactive) | -0.00962 (inactive) | 0.0291 (inactive) | -0.0697 (inactive) | 0.0347 (inactive) | -0.108 (inactive) | -0.0685 (inactive) | –
